# Bioassay records: PubChem BioAssay, National Center for Advancing Translational Sciences (NCATS)
# IL-1B inflam inh: qHTS for Inhibitors of Inflammasome Signaling: IL-1-beta AlphaLISA Primary Screen. THP-1 LPS/ATP IL-1B secretion, AlphaLISA, 16 h; active compounds read low. activity change, % at 57.5 µM. 4.7% of 360,000 active; in the data active = activity change below about -50%; inconclusive = mostly about -30% to -49%
#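 THP-1 cells pretreated 1 hr with compounds (up to 57.5 uM final), then stimulated with LPS (250 ng/mL final) plus ATP (1.25 mM final); secreted IL-1B measured by AlphaLISA after 16 hr, decreased signal indicating inhibition.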
# TDP1 cell CPT: qHTS for Inhibitors of human tyrosyl-DNA phosphodiesterase 1 (TDP1): qHTS in cells in presence of CPT; chicken DT40 Tdp1-/-;hTDP1 cells + 20 nM CPT, ATP luminescence, 48 h; Potency, µM (series often up to 46.2 µM), inactives show at the highest dose activity change, negative = growth inhibition, most hits filed as inhibitors; 12% of 420,000 active; AID 686979, 2013; note: potency is the fitted concentration of half-maximal effect; nearly all actives have a fitted effect of over 55% in size
#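 Chicken DT40 Tdp1-/- cells stably complemented with human TDP1 were seeded at 400 cells/well in medium containing 20 nM camptothecin, exposed to pin-transferred compounds, and grown at 37 °C for at least 48 hr. Viability was read as ATP luminescence.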
# DT40 TDP1 no CPT: qHTS for Inhibitors of human tyrosyl-DNA phosphodiesterase 1 (TDP1): qHTS in cells in absence of CPT. Potency, µM (titrated, usually from 46.2 µM), for inactives: at the highest dose activity change, negative = growth inhibition, most hits filed as inhibitors. DT40 Tdp1-/- hTDP1 cells, no CPT, ATP luminescence, 48 h. 15% of 420,000 active; note: potency is the fitted concentration of half-maximal effect; nearly all actives have a fitted effect of over 55% in size
#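 Seeded 400 DT40-hTDP1 cells/well (vehicle DMSO, no 20 nM CPT); pinned compounds; ≥48 hr at 37 °C; CellTiter-Glo luminescence as viability measure.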
# RORgamma inh: qHTS for inhibitors of ROR gamma transcriptional activity. 5.4% of 310,000 active. Potency, µM (doses to about 53.6 µM), without a hit: top-dose activity change, negative = inhibition, usual class: inhibitors. Drosophila S2 Gal4-RORgamma UAS-luciferase reporter, 20 h. Nuclear receptor ROR-gamma (Mus musculus), P51450. AID 2551, 2010; note: potency is the fitted concentration of half-maximal effect; nearly all actives have a fitted effect of over 60% in size
# Target sequence (P51450 whole entry, looked up, the tested form may be a part): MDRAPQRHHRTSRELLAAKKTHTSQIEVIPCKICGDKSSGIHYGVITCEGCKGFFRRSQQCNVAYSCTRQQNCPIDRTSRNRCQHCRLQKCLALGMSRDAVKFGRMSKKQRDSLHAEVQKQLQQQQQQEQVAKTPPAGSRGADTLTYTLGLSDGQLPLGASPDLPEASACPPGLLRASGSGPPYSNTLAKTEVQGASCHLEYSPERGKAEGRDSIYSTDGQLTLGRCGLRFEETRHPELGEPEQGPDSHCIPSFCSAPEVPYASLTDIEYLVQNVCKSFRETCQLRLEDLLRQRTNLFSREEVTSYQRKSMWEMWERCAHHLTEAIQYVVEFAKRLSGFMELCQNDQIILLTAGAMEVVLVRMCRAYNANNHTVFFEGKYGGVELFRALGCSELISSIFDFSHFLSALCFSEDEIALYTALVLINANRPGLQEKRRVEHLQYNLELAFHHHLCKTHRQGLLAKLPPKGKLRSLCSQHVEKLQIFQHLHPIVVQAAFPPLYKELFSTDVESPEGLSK
#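 Using a luciferase readout, inhibitors were identified by reduced reporter activity in Drosophila cells coexpressing a copper-inducible Gal4–ROR gamma fusion and UAS-driven Photinus luciferase, incubated 20 hr after 700 uM copper sulfate.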
# Gal4-VP16 FLuc: VP16 counterscreen qHTS for inhibitors of ROR gamma transcriptional activity. Drosophila S2 Gal4-VP16 UAS-luciferase, luminescence, 20 h. Potency, µM (highest dose often 53.6 µM), for the others: top-dose activity, negative = inhibition, most hits filed as inhibitors. 3.5% of 310,000 active;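 note: Gal4-VP16 expression switched on by copper sulfate through the metallothionein promoter; potency is the fitted concentration of half-maximal effect; nearly all actives have a fitted effect of over 50% in size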
# ELG1 repair inh: qHTS screen for small molecules that inhibit ELG1-dependent DNA repair in human embryonic kidney (HEK293T) cells expressing luciferase-tagged ELG1; 2.3% of 330,000 active; HEK293T ELG1-luciferase reporter, luminescence, 16 h; DNA damage induced by 5-fluorouridine; Potency, µM (titrated, usually from 46.1 µM), for the others: at the top dose activity change, negative = inhibition, usual class: inhibitors; note: potency is the fitted concentration of half-maximal effect; nearly all actives have a fitted effect of over 55% in size
#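 Cells (2,000 per well) received 5-fluorouridine plus test compound or DMSO and were incubated 16 hr at 37 °C, 5% CO2. Luciferase activity was read by luminescence 30 min after ONE-Glo addition; signal suppression marked inhibition of damage-induced ELG1 function.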
# Starred values were filed as active, the others as inactive; i = inactive; u = inconclusive; x = not tested or not shown; [ ] = dose if it differs, or a comment. An excerpt weighted towards active compounds, which were near 21% of everything screened. Unless noted, calls come from the whole dose curve; as a rule, active = well fitted curve in the direction sought with a large enough effect; inconclusive = small, poorly fitted or top-dose-only effect, or another doubt; inactive = no such curve, though single readings can be large; an effect the other way counts as inactive or inconclusive. % is set by controls: 0 for no effect and ±100 for the full control effect.
SMILES,IL-1B inflam inh,TDP1 cell CPT,DT40 TDP1 no CPT,RORgamma inh,Gal4-VP16 FLuc,ELG1 repair inh
Cc1ccc(/C=C/c2nc3ccccc3n2S(=O)(=O)c2cccc(Cl)c2)cc1,x,13µM*,10µM*,x,x,x
COc1c(F)c(F)c(C(=O)Nc2cccc(Cl)c2N2CCOCC2)c(F)c1F,-3,15µM*,21µM*,4%,-4%,x
COc1ccc(-n2nnnc2C(c2cccc3ccccc23)N2CCN(C/C=C/c3ccccc3)CC2)cc1 (stereo unspecified),-19,7.3µM*,8.2µM*,x,x,x
CC(NC(=O)c1ccc2c(c1)sc1nc(-c3ccc(F)cc3)cn12)C12CC3CC(CC(C3)C1)C2 (stereo unspecified),x,-10%,-7%,x,x,x
Cc1ccc(C)c(N(C(=O)Cc2cccs2)C(C(=O)NC2CCCC2)c2ccc(C)o2)c1 (stereo unspecified),4,23µM*,13µM*,-37%,-24%,9%
CCOc1ccccc1NC1=CC(=O)CC(c2ccccc2)C1 (stereo unspecified),19,u,13µM*,3%,-2%,-24%
CN1CCc2[nH]c3ccc(Cl)cc3c2C1,x,4%,-25%,x,x,x
O=C(NCc1ccccc1)C1CCCN(S(=O)(=O)c2ccc(Br)cc2)C1 (stereo unspecified),i,u,u,16%,3%,-5%
COc1cccc(/C=C(\C#N)c2nc3ccccc3[nH]2)c1OCC(=O)O,6,-3%,11%,u,-10%,18%
CC(C)(C)NC(=O)NC(=O)Cn1cc(C(F)(F)F)ccc1=O,-1,-13%,-5%,33%,0%,3%
CCC(C)(C)n1nnnc1C(c1ccc2ncccc2c1)N1CCN(Cc2ccc3c(c2)OCO3)CC1 (stereo unspecified),0,-2%,-4%,-4%[10 µM],1%,5%
Cc1ccccc1N=C(c1ccccc1)C1C(=O)c2ccccc2C1=O,-19,10µM*,10µM*,x,x,x
C[C@]12CC[C@H]3c4ccc(O)cc4CC[C@@H]3[C@H]1CC[C@@H]2OC(=O)CCC1CCCC1,x,x,x,-8%[10 µM],u,x
Cc1ccc(S(=O)(=O)Oc2ccc(/C=N/NC(=O)c3nn(C)cc3[N+](=O)[O-])cc2)cc1,-10,20%,u,29%,u,9%
COCc1c(C(=O)Nc2nnc(C3CC3)s2)oc2ccccc12,9,u,12µM*,x,x,x
O=C1N=C2SCCN2/C1=C\c1ccc(Cl)cc1,-68*,-28%,u,-43%,16%,20%
Cc1ccc(C)c(N2CCN(C(=O)c3ccc(CS(=O)Cc4ccc(Cl)cc4)o3)CC2)c1 (stereo unspecified),-8,u,u,10%,6%,15µM*
CS(=O)(=O)N1CCN(c2ccc(NC(=S)NC(=O)c3cccs3)cc2)CC1,-6,-9%,14%,6%,-12%,16%
CC(C)Oc1cc(F)ccc1-c1cc(C(=O)NCc2cccs2)[nH]n1,0,u,u,x,x,x
CCC1CCCCN1S(=O)(=O)c1ccc(C(=O)Nc2nnc(-c3cccs3)o2)cc1 (stereo unspecified),33,6.3µM*,6.3µM*,0.32µM*,0.32µM*,u
CCc1nc(SCc2cc(=O)c3cc(F)ccc3[nH]2)n[nH]1,x,-14%,u,x,x,x
CCCCN(CC)CCCNC(=O)c1cn(CC)c2ccc(S(=O)(=O)N3CCc4ccccc4C3)cc2c1=O,x,16µM*,18µM*,6%,-1%,18%
Cc1cc(C)c(-c2csc(Cc3nc(-c4cc5ccccc5oc4=O)cs3)n2)cc1C,-20,18µM*,15µM*,-5%,-10%,u
CCCCNC(=O)NS(=O)(=O)c1ccc(CO)cc1,x,x,x,-14%,-5%,x
CC(C)Oc1cccc(C(=O)NC(=S)Nc2ccc3c4c(cccc24)CC3)c1,-23,u,u,11µM*,u,-4%
SMILES,IL-1B inflam inh,TDP1 cell CPT,DT40 TDP1 no CPT,RORgamma inh,Gal4-VP16 FLuc,ELG1 repair inh
CCn1c(SCC(=O)Nc2ccc(-c3nc4ccc(C)cc4s3)cc2)nnc1-c1ccccc1,x,x,x,11µM*,18µM*,u
Cc1cccc(N2CCN(C(=O)c3cccn4c(=O)c5cc(Cl)ccc5nc34)CC2C)c1 (stereo unspecified),x,18µM*,u,x,x,x
O=C(Nc1ccc(-c2noc(CCc3ccccc3)n2)cc1)c1ccco1,-5,18µM*,u,87%,-17%,u
CCOc1ccc(C(c2c(O)nc(SC)[nH]c2=O)c2c(O)nc(SC)[nH]c2=O)cc1,u,-26%,u,x,x,x
CCN(CC)CCNC(=O)c1cc2c(-c3cccc(OC)c3)nn(C)c2s1,-79*,u,u,7%,-13%,u
COc1cc(/C=N/NC(=O)Nc2ccccc2)ccc1OC(C)=O,10,-8%,-23%,30%,-11%,u
Cn1c(=O)c(C(=O)CN2CCc3ccccc32)c(N)n(Cc2ccccc2)c1=O,32,13µM*,18µM*,3%,-7%,-9%
CS(=O)(=O)c1ccc(NC(=O)c2cc3c(cc2Cl)N2CCCCCC2=NS3(=O)=O)cc1,17,-5%,-2%,x,x,x
Cc1ccc(S(=O)(=O)N(C)C[C@@H]2OCc3cnnn3CCCC(=O)N([C@@H](C)CO)C[C@@H]2C)cc1,-16,-1%,-20%,x,x,x
Cc1ccc(/C=N/Nc2cn[nH]c(=O)n2)o1,9,0%,-4%,u,-8%,15%
CC1CC2(CC(C)(C(=O)CSc3n[nH]c(-c4ccccc4Cl)n3)OC2=O)C(=O)O1 (stereo unspecified),20,-9%,-1%,10µM*,u,24%
COc1cccc(C2NC(=O)CCC2[N+](=O)[O-])c1OC (stereo unspecified),11,24%,-2%,-11%,-1%,11%
O=C(Nc1cc(Cl)ccn1)C1CCN(S(=O)(=O)c2cccs2)CC1,u,-22%,u,u,-6%,8.2µM*
COC(=O)/C=C1\SC(=Nc2ccccc2)NC1=O,-65*,-16%,-5%,-14%,-11%,-6%
Fc1cccc(NC(=S)N2CCn3cccc3C2c2cccnc2)c1 (stereo unspecified),-7,4%,13%,9%,-1%,-23%
COc1ccc(-c2cccc(-c3nc4ccc(Cl)cn4c3NC3CCCCC3)c2)cc1,-13,18µM*,21µM*,x,x,6%
CCN(CC(=O)Nc1ccccc1C(F)(F)F)C(=O)C1=COCCO1,1,-2%,2%,x,x,9%
O=C(NCc1ccccn1)c1cc(S(=O)(=O)N2CCCCC2)ccc1Cl,13,u,-17%,x,x,18%
O=[N+]([O-])c1cccc(CON=Cc2cc(Cl)ccc2O)c1,-28,-2%,u,x,x,x
Cc1cccc(CN2C(=O)c3ccccc3S(=O)(=O)c3ccc(C(=O)NC4CCCCC4)cc32)c1,x,-24%,-15%,x,x,x
